Experimental data taken from the supplement of paper PMC11732987, “Enantioselective OTUD7B fragment discovery through chemoproteomics screening and high-throughput optimisation” (Communications Chemistry, 2025).

Tests used:
Test in all cases: log2 ratio of Biotin-Ahx-Ub-VS probe labelling (fragment/DMSO); higher = less target engagement (more negative = stronger competition), active = hit call of the paper (q ≤ 0.05, log2 ratio ≤ -1)
Settings in all cases: compound concentration: 200 uM; treatment time: 3 h
USP42 = target: T1, USP42 (UniProt Q9H9J4)
T1 sequence (whole entry): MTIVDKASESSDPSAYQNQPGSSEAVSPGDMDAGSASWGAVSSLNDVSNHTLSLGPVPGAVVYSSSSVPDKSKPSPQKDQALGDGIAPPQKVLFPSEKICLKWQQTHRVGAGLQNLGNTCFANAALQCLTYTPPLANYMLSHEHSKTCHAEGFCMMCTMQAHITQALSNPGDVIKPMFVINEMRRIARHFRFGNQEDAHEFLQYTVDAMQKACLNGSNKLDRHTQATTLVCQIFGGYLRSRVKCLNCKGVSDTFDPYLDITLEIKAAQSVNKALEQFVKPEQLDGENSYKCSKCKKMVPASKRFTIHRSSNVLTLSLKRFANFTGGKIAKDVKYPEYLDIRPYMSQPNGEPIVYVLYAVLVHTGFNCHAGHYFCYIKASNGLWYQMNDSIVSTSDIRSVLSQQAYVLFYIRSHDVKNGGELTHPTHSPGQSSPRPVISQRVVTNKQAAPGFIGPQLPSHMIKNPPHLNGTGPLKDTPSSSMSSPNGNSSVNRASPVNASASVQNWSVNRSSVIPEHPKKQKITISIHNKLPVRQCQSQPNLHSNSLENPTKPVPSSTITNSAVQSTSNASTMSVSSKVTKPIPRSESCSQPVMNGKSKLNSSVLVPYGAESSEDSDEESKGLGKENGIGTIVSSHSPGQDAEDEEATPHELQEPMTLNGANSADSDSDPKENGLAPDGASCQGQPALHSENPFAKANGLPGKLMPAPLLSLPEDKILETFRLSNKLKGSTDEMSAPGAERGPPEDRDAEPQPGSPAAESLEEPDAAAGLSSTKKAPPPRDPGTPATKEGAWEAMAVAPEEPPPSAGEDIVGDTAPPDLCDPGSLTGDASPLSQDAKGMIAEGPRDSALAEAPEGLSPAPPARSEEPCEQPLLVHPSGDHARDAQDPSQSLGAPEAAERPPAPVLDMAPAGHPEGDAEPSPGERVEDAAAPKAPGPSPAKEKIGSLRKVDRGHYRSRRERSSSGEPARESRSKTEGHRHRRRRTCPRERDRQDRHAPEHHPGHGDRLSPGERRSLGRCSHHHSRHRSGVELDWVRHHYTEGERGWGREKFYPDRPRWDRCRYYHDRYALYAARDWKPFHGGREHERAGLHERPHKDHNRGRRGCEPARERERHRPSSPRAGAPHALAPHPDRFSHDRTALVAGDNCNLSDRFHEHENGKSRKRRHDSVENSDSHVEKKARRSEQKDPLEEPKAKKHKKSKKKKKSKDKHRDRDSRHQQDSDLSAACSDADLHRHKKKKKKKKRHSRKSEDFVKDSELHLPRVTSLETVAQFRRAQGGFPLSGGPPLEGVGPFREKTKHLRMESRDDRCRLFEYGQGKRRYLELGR
Outline: (§1)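 The table lists average log2 ratios of fragment over vehicle, from an unpaired t-test on global-median-normalised Spectronaut label-free quantities. Proteins with ≥2 unique peptides were used. Samples were HEK293T lysate (495 µg) treated in triplicate with fragment at 200 µM or vehicle for 3 h, then with Biotin-Ahx-Ub-VS (0.5 µM final) for 1 h, with labelled DUBs NeutrAvidin-enriched and run by diaPASEF LC-MS/MS.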

USP46 = USP46 (UniProt P62068)
Outline: as §1

USP47 = target: T2, USP47 (UniProt Q96K76)
T2 sequence (whole entry): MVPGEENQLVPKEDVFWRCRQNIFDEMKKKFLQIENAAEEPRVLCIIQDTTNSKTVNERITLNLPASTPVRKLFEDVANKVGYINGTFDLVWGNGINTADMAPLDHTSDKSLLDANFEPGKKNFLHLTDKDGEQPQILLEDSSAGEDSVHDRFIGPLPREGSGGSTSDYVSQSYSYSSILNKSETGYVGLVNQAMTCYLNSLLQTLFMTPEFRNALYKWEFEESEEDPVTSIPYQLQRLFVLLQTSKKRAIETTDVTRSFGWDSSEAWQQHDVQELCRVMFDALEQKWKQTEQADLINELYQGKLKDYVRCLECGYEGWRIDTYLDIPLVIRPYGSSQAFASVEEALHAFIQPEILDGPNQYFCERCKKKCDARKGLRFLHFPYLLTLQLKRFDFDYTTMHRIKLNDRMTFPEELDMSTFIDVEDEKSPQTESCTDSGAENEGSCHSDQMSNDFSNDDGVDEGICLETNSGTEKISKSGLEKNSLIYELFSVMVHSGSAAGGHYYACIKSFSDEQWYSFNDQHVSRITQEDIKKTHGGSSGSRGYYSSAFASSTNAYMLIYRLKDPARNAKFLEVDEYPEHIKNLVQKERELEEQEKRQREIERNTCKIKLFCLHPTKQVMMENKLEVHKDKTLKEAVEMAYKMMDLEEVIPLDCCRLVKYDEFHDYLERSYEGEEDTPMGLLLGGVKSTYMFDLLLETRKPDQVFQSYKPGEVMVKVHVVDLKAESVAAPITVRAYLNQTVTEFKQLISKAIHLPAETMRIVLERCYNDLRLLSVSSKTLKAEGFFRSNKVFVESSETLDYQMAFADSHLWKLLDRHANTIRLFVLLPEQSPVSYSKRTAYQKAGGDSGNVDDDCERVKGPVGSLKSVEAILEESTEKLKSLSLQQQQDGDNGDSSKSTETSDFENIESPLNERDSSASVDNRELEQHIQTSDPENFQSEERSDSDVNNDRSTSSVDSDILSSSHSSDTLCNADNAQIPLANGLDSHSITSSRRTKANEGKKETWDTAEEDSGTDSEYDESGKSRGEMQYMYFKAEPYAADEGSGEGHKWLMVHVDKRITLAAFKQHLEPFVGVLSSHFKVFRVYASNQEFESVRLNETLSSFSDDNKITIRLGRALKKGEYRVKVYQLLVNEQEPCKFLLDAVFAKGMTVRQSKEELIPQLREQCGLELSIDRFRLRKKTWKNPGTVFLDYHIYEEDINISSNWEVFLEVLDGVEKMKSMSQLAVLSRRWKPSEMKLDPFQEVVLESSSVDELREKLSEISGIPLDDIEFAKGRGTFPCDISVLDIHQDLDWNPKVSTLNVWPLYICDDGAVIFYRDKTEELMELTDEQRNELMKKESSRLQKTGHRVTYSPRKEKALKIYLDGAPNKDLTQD
Outline: as §1

USP48 = target: T3, USP48 (UniProt Q86UV5)
T3 sequence (whole entry): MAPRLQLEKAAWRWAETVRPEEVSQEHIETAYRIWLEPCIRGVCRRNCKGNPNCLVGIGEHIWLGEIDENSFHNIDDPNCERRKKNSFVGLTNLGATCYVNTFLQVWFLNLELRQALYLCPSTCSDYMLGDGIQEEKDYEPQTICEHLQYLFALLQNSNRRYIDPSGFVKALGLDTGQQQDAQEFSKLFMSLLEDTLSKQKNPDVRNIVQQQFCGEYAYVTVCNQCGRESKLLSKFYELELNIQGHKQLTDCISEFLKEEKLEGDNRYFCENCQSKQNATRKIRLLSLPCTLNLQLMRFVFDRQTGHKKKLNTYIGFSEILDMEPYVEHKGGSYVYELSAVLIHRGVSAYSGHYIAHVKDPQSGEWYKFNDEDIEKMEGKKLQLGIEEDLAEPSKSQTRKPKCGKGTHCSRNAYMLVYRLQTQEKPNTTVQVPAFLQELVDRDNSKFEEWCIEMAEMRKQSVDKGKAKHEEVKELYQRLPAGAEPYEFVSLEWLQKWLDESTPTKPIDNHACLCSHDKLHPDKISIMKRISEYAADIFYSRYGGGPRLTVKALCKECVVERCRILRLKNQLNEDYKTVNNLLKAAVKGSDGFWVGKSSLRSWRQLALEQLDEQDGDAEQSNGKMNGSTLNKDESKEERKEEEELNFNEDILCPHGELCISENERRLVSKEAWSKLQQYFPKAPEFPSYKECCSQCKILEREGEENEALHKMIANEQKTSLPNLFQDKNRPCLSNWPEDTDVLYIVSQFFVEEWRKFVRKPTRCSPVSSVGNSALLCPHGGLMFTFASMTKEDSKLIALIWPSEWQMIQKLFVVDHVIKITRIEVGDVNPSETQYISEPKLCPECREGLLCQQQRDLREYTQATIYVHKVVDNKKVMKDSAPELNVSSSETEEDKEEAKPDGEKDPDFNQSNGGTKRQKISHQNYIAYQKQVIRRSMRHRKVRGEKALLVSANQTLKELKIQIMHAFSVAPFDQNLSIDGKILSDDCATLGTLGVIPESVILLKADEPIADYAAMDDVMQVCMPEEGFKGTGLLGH
Outline: as §1

USP5 = target: T4, USP5 (UniProt P45974)
T4 sequence (whole entry): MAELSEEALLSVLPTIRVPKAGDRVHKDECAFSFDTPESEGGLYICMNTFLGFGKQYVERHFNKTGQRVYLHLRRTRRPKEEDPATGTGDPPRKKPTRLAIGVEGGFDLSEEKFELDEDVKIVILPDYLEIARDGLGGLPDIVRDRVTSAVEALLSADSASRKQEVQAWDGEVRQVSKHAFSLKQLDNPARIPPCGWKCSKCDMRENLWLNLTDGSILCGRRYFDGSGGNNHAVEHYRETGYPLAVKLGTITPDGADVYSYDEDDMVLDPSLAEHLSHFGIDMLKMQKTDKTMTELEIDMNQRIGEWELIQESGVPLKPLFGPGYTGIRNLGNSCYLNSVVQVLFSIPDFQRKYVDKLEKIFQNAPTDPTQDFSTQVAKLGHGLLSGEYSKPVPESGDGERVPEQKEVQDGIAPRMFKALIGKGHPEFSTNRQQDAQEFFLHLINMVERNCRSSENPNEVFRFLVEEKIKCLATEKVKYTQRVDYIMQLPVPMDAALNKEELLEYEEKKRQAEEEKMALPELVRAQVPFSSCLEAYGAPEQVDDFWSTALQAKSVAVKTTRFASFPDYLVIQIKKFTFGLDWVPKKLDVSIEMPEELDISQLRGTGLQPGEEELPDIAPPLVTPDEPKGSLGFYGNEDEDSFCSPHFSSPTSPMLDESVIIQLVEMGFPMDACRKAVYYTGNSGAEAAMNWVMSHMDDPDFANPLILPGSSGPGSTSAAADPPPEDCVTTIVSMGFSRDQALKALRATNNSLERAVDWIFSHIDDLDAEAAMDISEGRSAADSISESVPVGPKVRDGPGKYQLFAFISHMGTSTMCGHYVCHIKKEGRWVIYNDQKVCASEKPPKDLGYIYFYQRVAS
Outline: as §1

USP54 = USP54 (UniProt Q70EL1)
Outline: as §1

USP7 = USP7 (UniProt Q93009)
Outline: as §1

USP8 = target: T5, USP8 (UniProt P40818)
T5 sequence (whole entry): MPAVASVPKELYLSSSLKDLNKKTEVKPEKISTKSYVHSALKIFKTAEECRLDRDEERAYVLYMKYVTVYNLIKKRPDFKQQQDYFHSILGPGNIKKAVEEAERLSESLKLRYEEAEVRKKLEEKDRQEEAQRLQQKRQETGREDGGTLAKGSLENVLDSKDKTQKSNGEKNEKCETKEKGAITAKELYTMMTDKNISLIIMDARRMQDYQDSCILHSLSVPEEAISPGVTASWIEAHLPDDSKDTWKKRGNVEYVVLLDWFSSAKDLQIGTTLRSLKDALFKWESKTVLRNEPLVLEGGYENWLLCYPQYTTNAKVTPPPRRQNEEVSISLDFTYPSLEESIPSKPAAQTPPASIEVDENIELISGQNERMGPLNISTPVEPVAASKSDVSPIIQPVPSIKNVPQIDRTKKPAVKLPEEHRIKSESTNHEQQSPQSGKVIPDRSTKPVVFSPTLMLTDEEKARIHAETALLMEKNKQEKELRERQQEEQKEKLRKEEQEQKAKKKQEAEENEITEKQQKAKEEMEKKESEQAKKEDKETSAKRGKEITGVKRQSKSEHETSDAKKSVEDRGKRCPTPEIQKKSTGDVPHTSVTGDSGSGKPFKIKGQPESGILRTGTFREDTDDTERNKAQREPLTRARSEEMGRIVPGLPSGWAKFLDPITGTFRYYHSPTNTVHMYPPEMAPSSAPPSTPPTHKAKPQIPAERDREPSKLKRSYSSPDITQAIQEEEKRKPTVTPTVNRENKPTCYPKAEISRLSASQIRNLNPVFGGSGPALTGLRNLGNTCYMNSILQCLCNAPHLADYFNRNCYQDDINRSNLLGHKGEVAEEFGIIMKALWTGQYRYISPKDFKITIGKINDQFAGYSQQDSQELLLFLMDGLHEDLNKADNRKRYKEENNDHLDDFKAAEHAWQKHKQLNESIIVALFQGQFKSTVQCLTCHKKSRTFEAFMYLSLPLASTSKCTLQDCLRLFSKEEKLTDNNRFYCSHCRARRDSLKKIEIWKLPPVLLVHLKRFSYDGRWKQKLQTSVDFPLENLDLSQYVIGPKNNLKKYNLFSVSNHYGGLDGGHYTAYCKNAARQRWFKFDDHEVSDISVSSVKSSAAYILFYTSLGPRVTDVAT
Outline: as §1

USP9X = USP9X (UniProt Q93008)
Outline: as §1

UniProt O00487 = target: UniProt O00487
Outline: as §1

Measured: log2 ratio of Biotin-Ahx-Ub-VS probe labelling

USP9X, sequence (Q93008 whole entry): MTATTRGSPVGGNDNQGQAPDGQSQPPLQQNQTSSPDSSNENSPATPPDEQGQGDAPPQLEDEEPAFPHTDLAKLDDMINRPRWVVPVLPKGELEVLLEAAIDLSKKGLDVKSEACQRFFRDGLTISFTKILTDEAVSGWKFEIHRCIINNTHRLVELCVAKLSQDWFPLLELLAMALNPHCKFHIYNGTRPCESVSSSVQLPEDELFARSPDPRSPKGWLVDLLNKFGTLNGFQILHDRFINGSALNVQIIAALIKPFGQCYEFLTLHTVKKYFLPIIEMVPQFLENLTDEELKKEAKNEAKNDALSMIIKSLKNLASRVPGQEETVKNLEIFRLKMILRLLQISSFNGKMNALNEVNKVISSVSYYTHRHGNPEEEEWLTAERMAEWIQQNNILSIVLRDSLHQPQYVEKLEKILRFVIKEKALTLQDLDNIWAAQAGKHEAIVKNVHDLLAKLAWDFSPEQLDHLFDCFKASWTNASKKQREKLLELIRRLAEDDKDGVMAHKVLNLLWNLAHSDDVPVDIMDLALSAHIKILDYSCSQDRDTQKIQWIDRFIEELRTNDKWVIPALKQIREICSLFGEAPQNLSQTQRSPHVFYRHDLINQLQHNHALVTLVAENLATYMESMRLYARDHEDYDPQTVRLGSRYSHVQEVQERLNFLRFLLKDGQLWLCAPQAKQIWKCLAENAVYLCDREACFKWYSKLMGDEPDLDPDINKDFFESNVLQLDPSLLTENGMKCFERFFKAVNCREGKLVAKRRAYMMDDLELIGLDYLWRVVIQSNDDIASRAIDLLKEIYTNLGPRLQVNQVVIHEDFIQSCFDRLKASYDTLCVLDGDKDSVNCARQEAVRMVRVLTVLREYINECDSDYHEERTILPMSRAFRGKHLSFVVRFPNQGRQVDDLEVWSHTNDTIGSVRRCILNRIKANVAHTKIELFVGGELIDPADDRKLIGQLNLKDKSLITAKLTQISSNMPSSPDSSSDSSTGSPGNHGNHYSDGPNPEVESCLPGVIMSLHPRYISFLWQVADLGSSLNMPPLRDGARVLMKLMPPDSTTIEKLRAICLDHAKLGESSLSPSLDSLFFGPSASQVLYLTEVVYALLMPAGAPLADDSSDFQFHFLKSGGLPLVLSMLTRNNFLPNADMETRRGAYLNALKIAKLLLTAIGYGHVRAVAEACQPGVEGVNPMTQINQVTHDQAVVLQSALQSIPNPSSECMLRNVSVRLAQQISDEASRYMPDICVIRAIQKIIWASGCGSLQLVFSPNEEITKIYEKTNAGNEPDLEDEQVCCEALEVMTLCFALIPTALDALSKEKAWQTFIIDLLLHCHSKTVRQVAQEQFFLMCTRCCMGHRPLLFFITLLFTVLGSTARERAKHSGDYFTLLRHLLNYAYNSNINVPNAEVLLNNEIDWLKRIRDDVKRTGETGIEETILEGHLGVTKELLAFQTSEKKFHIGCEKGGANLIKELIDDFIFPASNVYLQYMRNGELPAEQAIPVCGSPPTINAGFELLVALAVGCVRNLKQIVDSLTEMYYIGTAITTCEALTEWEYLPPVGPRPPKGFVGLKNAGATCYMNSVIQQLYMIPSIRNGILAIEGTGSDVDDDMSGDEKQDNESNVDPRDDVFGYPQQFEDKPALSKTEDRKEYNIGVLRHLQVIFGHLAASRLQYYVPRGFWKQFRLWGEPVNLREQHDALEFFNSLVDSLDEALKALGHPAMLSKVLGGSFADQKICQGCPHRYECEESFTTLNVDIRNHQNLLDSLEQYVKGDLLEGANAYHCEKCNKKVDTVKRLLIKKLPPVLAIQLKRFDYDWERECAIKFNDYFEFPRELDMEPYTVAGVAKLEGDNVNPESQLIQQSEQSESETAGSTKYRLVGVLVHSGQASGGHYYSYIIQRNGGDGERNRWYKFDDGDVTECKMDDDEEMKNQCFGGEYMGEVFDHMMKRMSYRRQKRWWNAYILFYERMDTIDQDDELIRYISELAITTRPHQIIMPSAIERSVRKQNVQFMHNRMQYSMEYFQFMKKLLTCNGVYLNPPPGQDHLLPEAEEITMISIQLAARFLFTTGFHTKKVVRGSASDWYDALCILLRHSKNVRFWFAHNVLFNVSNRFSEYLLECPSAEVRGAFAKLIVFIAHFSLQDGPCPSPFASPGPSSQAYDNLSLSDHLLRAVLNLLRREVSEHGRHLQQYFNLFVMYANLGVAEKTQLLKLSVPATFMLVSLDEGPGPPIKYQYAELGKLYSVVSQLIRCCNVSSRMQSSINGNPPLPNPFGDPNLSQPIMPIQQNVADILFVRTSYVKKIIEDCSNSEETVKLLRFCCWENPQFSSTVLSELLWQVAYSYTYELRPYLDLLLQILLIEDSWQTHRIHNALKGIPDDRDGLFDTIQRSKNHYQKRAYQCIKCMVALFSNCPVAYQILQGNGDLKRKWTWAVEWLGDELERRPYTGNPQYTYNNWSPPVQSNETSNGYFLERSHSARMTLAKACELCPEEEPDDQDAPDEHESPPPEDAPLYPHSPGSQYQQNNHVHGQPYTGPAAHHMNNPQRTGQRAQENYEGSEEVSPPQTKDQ
USP7, sequence (Q93009 whole entry, looked up): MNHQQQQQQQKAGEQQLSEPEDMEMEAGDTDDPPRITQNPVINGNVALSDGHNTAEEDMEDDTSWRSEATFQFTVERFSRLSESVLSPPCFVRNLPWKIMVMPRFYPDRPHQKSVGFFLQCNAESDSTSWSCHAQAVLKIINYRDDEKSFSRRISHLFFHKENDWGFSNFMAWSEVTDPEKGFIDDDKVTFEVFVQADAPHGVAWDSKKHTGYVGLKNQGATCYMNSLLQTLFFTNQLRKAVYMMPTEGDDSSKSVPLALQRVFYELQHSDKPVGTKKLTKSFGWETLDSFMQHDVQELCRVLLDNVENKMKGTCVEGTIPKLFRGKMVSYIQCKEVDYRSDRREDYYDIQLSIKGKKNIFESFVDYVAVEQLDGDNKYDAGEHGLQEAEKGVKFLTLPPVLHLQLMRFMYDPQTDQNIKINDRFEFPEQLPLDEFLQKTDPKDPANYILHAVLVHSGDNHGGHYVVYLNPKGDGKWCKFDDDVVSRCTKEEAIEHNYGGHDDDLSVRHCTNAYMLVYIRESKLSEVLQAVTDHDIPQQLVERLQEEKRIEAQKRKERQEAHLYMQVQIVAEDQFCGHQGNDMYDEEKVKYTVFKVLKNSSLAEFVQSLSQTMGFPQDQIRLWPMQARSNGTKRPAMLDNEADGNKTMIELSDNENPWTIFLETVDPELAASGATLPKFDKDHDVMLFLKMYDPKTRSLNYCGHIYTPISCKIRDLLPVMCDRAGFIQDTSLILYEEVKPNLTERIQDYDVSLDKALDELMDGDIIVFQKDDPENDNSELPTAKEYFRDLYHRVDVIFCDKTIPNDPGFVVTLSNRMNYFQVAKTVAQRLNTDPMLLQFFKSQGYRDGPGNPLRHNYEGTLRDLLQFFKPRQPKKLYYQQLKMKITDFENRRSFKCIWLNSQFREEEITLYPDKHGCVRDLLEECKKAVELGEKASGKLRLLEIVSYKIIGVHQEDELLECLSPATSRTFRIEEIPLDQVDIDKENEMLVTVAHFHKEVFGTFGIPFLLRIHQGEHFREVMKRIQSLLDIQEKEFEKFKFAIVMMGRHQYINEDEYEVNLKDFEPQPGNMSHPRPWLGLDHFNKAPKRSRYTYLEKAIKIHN
UniProt O00487, sequence (O00487 whole entry): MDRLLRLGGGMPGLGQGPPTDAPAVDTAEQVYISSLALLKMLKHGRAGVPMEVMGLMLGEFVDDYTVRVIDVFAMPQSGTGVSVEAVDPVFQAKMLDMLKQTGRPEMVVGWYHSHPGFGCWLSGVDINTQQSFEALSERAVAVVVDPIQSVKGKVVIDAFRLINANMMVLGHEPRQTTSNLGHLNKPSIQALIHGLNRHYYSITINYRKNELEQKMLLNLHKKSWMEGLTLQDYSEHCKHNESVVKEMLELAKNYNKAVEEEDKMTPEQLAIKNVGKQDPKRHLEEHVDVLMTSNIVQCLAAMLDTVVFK
USP46, sequence (P62068 whole entry): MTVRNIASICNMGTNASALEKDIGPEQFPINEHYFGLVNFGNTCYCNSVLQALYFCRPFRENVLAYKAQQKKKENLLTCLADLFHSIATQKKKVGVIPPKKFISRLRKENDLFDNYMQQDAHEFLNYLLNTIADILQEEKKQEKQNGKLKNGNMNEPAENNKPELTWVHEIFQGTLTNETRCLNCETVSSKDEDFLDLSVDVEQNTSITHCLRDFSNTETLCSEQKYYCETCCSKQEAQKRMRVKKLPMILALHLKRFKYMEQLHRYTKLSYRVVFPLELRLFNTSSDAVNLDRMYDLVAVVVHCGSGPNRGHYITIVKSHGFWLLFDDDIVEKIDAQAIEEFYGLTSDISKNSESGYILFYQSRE

Cc1ccc(C)c(NC(=O)CCl)c1
inactive: USP42 0.248 | USP46 -0.456 | USP47 -0.823 | USP48 -0.558 | USP5 -0.353 | USP54 -0.00643 | USP7 -0.537 | USP8 -0.263 | USP9X -0.374 | UniProt O00487 -0.102
